# NPR1 activator: GC-A (human) enzyme activation; P16066; HEK293 GC-A cells, cGMP TR-FRET, EC30 ANP; 0% at EC30 ANP, 100% saturating ANP; activation, % at 10 µM; 370,000 tested, 0.14% active; in the data active = activation above about 40%
# GC-B act: GC-B (human) receptor activation | HEK293-GC-B cells, CNP EC30, cGMP TR-FRET; 0% at EC30 CNP, 100% saturating CNP | activation, % at 10 µM | 370,000 tested, 0.11% active;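 active = activation at 10 µM reaching about 35% in either raw or pattern-adjusted values, limit read from the data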
# Neddyl block: cullin neddylation inhibition; P61081+Q13564; TR-FRET cullin neddylation, biochemical; inhibition, % at 25 µM; 360,000 tested, 0.58% active; AID 651699; in the data active = inhibition above about 36%
# NOD2 RIPK2 PPI: NOD2-RIPK2 protein interaction inhibition | O43353 | CHO BLA complementation NOD2-RIPK2, CCF4 ratio | inhibition, % at 4.98 µM | 360,000 tested, 0.38% active | AID 624267; in the data active = inhibition above about 21%;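 note: 0% = vehicle only and 100% = reference blocker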
# TLR9-MyD88 block: TLR9-MyD88 interaction inhibition. inhibition, % at 4.98 µM. 340,000 tested, 0.21% active. CHO BLA complementation TLR9-MyD88, CCF4 FRET ratio;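 active = inhibition above the mean over all tested compounds plus 3 SD, cut at about 21% in these data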;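 note: 0% = DMSO only wells and 100% = clavulanate BLA inhibitor control wells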
# Target sequence (Q99836 whole entry, looked up): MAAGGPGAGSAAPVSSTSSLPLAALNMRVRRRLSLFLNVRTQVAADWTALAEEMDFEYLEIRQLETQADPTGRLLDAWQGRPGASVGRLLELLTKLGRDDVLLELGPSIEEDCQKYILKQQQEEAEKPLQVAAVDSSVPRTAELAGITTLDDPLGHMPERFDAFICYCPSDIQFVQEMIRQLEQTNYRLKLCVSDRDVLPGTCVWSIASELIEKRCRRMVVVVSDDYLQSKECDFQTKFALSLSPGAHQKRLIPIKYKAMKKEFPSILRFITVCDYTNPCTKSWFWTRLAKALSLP
# Target sequence (Q9NR96 whole entry, looked up): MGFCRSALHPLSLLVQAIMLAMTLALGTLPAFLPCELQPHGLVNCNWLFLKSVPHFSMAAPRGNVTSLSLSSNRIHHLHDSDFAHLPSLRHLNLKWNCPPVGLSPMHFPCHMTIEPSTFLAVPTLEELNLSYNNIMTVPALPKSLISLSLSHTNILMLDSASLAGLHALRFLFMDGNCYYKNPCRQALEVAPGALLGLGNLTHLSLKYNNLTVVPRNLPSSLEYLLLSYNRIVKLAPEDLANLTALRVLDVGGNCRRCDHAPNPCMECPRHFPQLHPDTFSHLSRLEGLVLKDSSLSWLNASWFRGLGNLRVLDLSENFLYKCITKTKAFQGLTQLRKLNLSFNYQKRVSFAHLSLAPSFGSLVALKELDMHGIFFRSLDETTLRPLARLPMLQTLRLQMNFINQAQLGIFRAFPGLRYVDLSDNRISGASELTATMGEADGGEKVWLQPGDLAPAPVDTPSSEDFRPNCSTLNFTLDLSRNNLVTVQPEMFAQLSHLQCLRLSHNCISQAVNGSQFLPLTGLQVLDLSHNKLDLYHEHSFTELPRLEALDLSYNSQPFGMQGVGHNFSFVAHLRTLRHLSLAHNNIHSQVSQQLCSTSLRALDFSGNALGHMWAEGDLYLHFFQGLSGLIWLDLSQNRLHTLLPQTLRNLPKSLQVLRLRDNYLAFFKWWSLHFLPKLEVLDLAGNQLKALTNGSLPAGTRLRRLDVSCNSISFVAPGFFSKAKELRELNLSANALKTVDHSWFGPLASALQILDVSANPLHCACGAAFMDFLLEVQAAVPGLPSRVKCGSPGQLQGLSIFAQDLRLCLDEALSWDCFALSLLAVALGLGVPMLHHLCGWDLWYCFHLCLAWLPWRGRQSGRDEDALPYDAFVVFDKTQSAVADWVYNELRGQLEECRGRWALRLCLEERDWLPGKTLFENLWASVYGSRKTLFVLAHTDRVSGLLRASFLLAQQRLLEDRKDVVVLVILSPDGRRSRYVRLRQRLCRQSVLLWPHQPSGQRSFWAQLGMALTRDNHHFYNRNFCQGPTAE
# TLR4-MyD88 BLA: blocks binding of human TLR4 to MyD88; O00206+Q99836; HeLa CL3-4 TLR4/MyD88 BLA complementation, FRET ratio; inhibition, % at 8.4 µM; 200,000 tested, 0.18% active; in the data active = inhibition above about 25%;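 note: 0% = vehicle and 100% = reference inhibitor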
# Neddyl conf: confirmation of human cullin neddylation inhibitors; shares compounds with Neddyl block; TR-FRET cullin neddylation biochemical assay; calls only at 25 µM; 1,800 tested, 13% active; AID 652217; in the data active = inhibition above about 40%;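 note: neddylation substrate is the cullin 1 ring ligase complex with SKP2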
# * hit, by the source's call; i = inactive; . = no result shown; + = active, no number. This is a sample that favours compounds with a hit; in the whole collection about 1.2% have one here.
SMILES,NPR1 activator,GC-B act,Neddyl block,NOD2 RIPK2 PPI,TLR9-MyD88 block,TLR4-MyD88 BLA,Neddyl conf
Cc1ccc(-c2nc3ccc(C)cn3c2Cc2cccc(F)c2)cc1,24.3,34.7,32.6,-2.0,.,.,.
O=C(NCc1cccnc1)c1cc(C2CCCCN2C(=O)CCCc2ccccc2)on1 (configuration not stated),-0.8,1.3,-4.3,1.4,.,.,.
Cc1ccc2nc(CSc3nc(C)cc(C)c3C#N)[nH]c2c1,1.0,-1.9,47.6*,10.3,10.2,-12.3,.
Cc1ccc(S(=O)(=O)Nc2nc3ccccc3nc2NCC2CCCO2)cc1C (configuration not stated),2.1,4.1,38.8*,-6.7,5.5,.,i
COCC(=O)N1CCC(C(=O)NCC2COc3ccccc3O2)CC1 (configuration not stated),7.0,0.7,.,.,.,.,.
Nc1cccc2c(=O)[nH][nH]c(=O)c12,-0.1,-2.8,47.8*,-1.6,-0.3,.,+
CN=Cc1c(NC)nc2c(C)cccn2c1=O,10.8,3.2,42.8*,2.0,-3.4,-6.8,+
NC(=O)c1nsc(C(=O)N(c2ccccc2)C(C(=O)NCC2CCCO2)c2cccs2)c1N (configuration not stated),.,.,44.3*,-8.0,3.9,-11.3,i
O=c1[nH]c2cc3c(cc2cc1CN(CCO)S(=O)(=O)c1ccccc1)OCCO3,1.2,-0.8,36.9*,2.0,7.4,.,.
COc1cc(-c2cc(C(=O)N3CCCCCC3)c3ccccc3n2)cc(OC)c1OC,12.5,8.2,49.9*,-12.8,0.4,.,.
O=C(CSc1nnc(COc2ccc(Cl)cc2)o1)NC1CC2CCC1C2 (configuration not stated),15.4,5.1,0.2,-10.9,0.5,.,.
CCCCNC(=O)O[C@H]1CC[C@@]23CCCN2C(=O)CCC[C@H]3C1,0.5,-6.9,.,.,.,.,.
Cc1cc2nc(C)c(=O)n(C)c2cc1C,1.3,-1.5,47.0*,-3.8,-15.5,3.7,i
Cc1ccc(Cn2nnc3c2-c2ccccc2S(=O)(=O)N(C2CC2)C3)cc1,-1.2,-0.9,.,.,.,.,.
CC(=O)Nc1ccc(S(=O)(=O)Nc2cccc(-c3nc4ccccc4o3)c2)cc1,1.4,4.3,.,-8.3,-4.9,2.9,.
Cc1ccccc1CSc1nc2n(n1)C(c1cccs1)C1=C(CCCC1=O)N2 (configuration not stated),-0.9,1.4,38.7*,-5.9,-7.2,-3.1,.
O=c1oc2ccccc2cc1-c1cn2cccnc2n1,3.5,-8.1,43.4*,-10.7,5.2,-2.7,+
O=C1ON=C(c2ccccc2)/C1=C/c1ccccc1,0.7,6.4,5.8,-0.5,-5.9,.,.
COc1cc(-c2cc(C(=O)OCC(=O)NC3CC3)c3ccccc3n2)cc(OC)c1OC,9.1,6.5,2.4,19.5,-0.9,.,.
CN(C)C(=O)c1c(-c2ccccc2)oc2ccc(O)cc12,1.8,6.0,44.9*,2.8,-0.1,-8.7,i
CCCc1c(C)c(C#N)c2nc3ccccc3n2c1NCCCN1CCOCC1,-28.2,-23.1,46.0*,-3.1,-6.1,0.9,i
COc1cc(-c2nc3cnccn3c2Nc2ccc3c(c2)OCCO3)ccc1O,21.6,17.1,30.1,-6.4,-5.7,-0.8,.
CCCCC[n+]1ccn(-c2nc3ccccc3nc2[N-]S(=O)(=O)c2ccc(C)cc2)c1,1.4,2.6,43.0*,-3.5,-2.8,-0.6,i
CSc1nc2n(n1)C(c1cccs1)C1=C(CCCC1=O)N2 (configuration not stated),-14.1,-8.7,42.1*,-57.9,10.8,-9.4,i
Cc1cnc(-c2nc3ccccc3n2C(C(=O)NC(C)(C)C)c2ccncc2)cn1 (configuration not stated),-8.0,-4.2,.,6.4,.,.,.
COc1ccc(-c2n[nH]c(C(F)(F)F)c2-c2cc3ccccc3o2)c(O)c1,7.6,4.0,43.3*,1.9,3.8,-2.3,.
CC(=O)Nc1ccc(C(/C=C/c2ccccc2)Cc2ccccc2)cc1 (configuration not stated),5.5,-1.1,.,.,.,.,.

# Screening data as filed in PubChem.
